Results filed as inconclusive are left out. Where a call stands in place of a potency, no number is given. The source made the active and inactive calls. Calls follow the shape of the dose curve; as a rule, active = well fitted curve in the direction sought with a large enough effect in the repeat runs; inconclusive = weak or mixed curves; inactive = no such curve, though single readings can be large; an effect the other way counts as inactive or inconclusive.
Biological target: Voltage-gated inwardly rectifying potassium channel KCNH2 (Homo sapiens) (UniProt Q12809)
Sequence (Q12809 whole entry, looked up): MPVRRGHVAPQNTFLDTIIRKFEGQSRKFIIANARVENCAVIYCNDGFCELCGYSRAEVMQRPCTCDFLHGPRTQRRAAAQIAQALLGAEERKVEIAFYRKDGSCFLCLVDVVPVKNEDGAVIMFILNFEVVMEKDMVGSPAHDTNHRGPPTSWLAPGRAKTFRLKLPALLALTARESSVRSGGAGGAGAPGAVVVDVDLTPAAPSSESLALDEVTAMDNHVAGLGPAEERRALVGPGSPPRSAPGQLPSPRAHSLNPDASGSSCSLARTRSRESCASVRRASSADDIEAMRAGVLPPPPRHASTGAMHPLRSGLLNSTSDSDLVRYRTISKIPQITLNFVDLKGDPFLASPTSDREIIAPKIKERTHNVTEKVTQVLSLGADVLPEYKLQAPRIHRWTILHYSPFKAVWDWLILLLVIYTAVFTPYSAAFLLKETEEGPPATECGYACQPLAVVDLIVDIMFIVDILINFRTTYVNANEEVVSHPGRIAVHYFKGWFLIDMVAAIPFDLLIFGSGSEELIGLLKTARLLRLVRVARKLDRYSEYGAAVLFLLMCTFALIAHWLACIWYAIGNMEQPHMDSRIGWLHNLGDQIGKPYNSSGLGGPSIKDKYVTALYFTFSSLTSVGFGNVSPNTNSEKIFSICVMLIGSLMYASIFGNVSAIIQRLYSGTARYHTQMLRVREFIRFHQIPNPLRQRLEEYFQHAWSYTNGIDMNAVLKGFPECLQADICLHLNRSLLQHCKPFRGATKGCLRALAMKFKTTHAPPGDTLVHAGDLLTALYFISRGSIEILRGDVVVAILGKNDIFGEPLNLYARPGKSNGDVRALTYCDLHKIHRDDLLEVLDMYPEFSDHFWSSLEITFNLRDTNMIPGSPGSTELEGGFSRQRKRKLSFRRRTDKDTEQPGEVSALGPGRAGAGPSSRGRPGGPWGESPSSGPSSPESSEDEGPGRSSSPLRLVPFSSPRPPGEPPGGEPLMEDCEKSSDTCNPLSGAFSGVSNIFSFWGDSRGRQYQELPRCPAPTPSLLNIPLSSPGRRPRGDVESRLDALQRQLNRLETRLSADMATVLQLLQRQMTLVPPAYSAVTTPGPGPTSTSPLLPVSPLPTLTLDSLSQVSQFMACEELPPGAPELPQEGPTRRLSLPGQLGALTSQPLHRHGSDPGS
Test: Human Ether-a-go-go-Related Gene (hERG) channel small molecule antagonists: fluorescence cell-based qHTS assay (AID 1671200);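 also: hERG-expressing U2OS cells given a thallium stimulus after FluxOR II dye loading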
Settings: hERG-U2OS cells, FluxOR thallium flux fluorescence; series mostly up to 76.8 µM
Summary of the method: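 Fluorescence at 540 nm emission (480 nm excitation) was recorded kinetically for 2 min at 1-second intervals once the thallium-containing stimulus reached cells previously loaded with FluxOR II dye.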
Also: nearly all actives have a fitted effect of over 50% in size.

SMILES | Potency
O=C1CCCc2c(O)cccc21 | inactive
CC(C)c1cc(C(C)C)cc(C(C)C)c1 | inactive
CCCc1ncc(C(=O)O)s1 | inactive
CC1=C(O)C(=O)CO1 | inactive
Cc1ccc2cccnc2c1 | inactive
COCCCOc1cc(C[C@@H](C[C@H](N)[C@@H](O)C[C@H](C(=O)NCC(C)(C)C(N)=O)C(C)C)C(C)C)ccc1OC | inactive
COC(=O)C(c1ccccc1Cl)N1CCc2sccc2C1 (configuration not stated) | inactive
NNC(=O)OCc1ccccc1 | inactive
COc1ccc(Cl)cc1C | inactive
Cc1cc(=O)oc2cc(O[C@@H]3SC[C@@H](O)[C@H](O)[C@H]3O)ccc12 | inactive
CCCC(C)C(O)CC (configuration not stated) | inactive
COCc1nnc(-c2ccc[n+]([O-])c2)n1-c1c(Cl)c(Cl)cc2[nH]c(=O)c(=O)[nH]c12 | inactive
O=C(O)CCCCCCCCCC(=O)O | inactive
O=C1Nc2ccccc2C1=O | inactive
C/C=C/C(=O)CCCC | inactive
C=C(C)C(=O)OCCCC | inactive
CCOC(=O)CC | inactive
O=C(O)Cc1ccccc1Oc1ccc(Cl)cc1Cl | inactive

SMILES | Potency
CSC(=O)c1cccc2nnsc12 | inactive
CCCCCCC(O)CO (configuration not stated) | inactive
O=S(=O)(O)CC(O)CCl (configuration not stated) | inactive
Cc1cc(C)c(N)c(Cl)c1 | inactive
CN(C)c1ccncc1 | inactive
CCCOc1ccc(C(=O)OCCN(CC)CC)cc1N | inactive
CCC(=O)OCCOc1ccccc1 | inactive
C/C(Cl)=C/CCl | inactive
O=S(=O)(O)c1ccc(Cl)cc1 | inactive
CC(C)(C)NCC(O)COc1cccc2c1CCC(=O)N2 (configuration not stated) | inactive
CCCCC(CC)COC(=O)CC#N (configuration not stated) | inactive
CC(CN1CC(=O)NC(=O)C1)N1CC(=O)NC(=O)C1 (configuration not stated) | inactive
Cc1ccc(Br)cc1 | inactive
CC(=O)Oc1ccc(C(C)=O)cc1 | inactive
C/C=C(\C)C=O | inactive
CCOC(=O)[C@H](CCc1ccccc1)N[C@H]1CS[C@H](c2cccs2)CN(CC(=O)O)C1=O | inactive
COC(C)(C)CC(C)=O | inactive
CC(C)C[P+](C)(CC(C)C)CC(C)C | inactive

Biological target: Cytochrome P450 3A4 (Homo sapiens) (UniProt P08684)
Sequence (P08684 whole entry, looked up): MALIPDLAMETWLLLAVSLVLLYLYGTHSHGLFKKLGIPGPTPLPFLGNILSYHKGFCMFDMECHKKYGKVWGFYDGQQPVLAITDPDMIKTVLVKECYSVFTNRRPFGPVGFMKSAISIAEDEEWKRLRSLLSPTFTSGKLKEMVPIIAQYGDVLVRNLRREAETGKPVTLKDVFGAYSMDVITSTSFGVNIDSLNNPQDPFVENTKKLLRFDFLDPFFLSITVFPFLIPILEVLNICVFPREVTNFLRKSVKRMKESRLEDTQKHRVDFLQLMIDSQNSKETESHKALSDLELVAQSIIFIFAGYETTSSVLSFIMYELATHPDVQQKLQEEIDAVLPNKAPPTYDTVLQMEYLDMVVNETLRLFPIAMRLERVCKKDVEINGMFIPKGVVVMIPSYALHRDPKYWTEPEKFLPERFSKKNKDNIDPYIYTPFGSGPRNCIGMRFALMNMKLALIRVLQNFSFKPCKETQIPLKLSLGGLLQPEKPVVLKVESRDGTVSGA
Test: Cytochrome P450 Family 3 Subfamily A Member 4 (CYP3A4) small molecule antagonists: luciferase reporter qHTS assay (AID 1671201); also: potency is read from the fitted curve at half-maximal effect
Settings: P450-Glo CYP3A4 enzyme, luciferin luminescence, 1 h; series mostly up to 115 µM
Summary of the method: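 qHTS, 1536-well. CYP3A4 + proluciferin substrate, cpd 10 min RT → NADPH regen 1 h RT → detection reagent 20 min → luminescence (RLU). Ketoconazole positive control.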

SMILES | Potency
C[Si](C)(C)O[Si](O)(O)O | inactive
O=C1CCCc2c(O)cccc21 | inactive
CC(C)c1cc(C(C)C)cc(C(C)C)c1 | inactive
CCCc1ncc(C(=O)O)s1 | inactive
CC1=C(O)C(=O)CO1 | inactive
Cc1ccc2cccnc2c1 | inactive
NNC(=O)OCc1ccccc1 | inactive
COc1ccc(Cl)cc1C | inactive
Cc1cc(=O)oc2cc(O[C@@H]3SC[C@@H](O)[C@H](O)[C@H]3O)ccc12 | inactive
CCCC(C)C(O)CC (configuration not stated) | inactive
COCc1nnc(-c2ccc[n+]([O-])c2)n1-c1c(Cl)c(Cl)cc2[nH]c(=O)c(=O)[nH]c12 | 6.33 µM (active)
O=C(O)CCCCCCCCCC(=O)O | inactive
O=C1Nc2ccccc2C1=O | inactive
C/C=C/C(=O)CCCC | 56.4 µM (active)
C=C(C)C(=O)OCCCC | inactive
CCOC(=O)CC | inactive
COc1cc(NS(=O)(=O)c2ccc(N)cc2)ncn1 | inactive
O=C(O)Cc1ccccc1Oc1ccc(Cl)cc1Cl | inactive

SMILES | Potency
CSC(=O)c1cccc2nnsc12 | inactive
CCCCCCC(O)CO (configuration not stated) | inactive
O=S(=O)(O)CC(O)CCl (configuration not stated) | inactive
Cc1cc(C)c(N)c(Cl)c1 | inactive
CN(C)c1ccncc1 | inactive
CCCOc1ccc(C(=O)OCCN(CC)CC)cc1N | inactive
CCC(=O)OCCOc1ccccc1 | inactive
C/C(Cl)=C/CCl | inactive
O=S(=O)(O)c1ccc(Cl)cc1 | inactive
CC(C)(C)NCC(O)COc1cccc2c1CCC(=O)N2 (configuration not stated) | inactive
CCCCC(CC)COC(=O)CC#N (configuration not stated) | 39.9 µM (active)
CC(CN1CC(=O)NC(=O)C1)N1CC(=O)NC(=O)C1 (configuration not stated) | inactive
Cc1ccc(Br)cc1 | inactive
CC(=O)Oc1ccc(C(C)=O)cc1 | inactive
C/C=C(\C)C=O | inactive
CCOC(=O)[C@H](CCc1ccccc1)N[C@H]1CS[C@H](c2cccs2)CN(CC(=O)O)C1=O | inactive
COC(C)(C)CC(C)=O | inactive
CC(C)C[P+](C)(CC(C)C)CC(C)C | inactive
